GDH-TPI counter = GDH-TPI coupled enzyme inhibition counter-screen | hit rate 1.2% among 360,000 | inhibition, % at 4.8 µM | GDH-TPI coupled enzyme counterscreen, NADH absorbance | AID 588335; in the data active = inhibition above about 30%
Mtb betalactam = beta-lactam sensitization of Mtb H37Rv; M. tuberculosis H37Rv growth with meropenem, percent inhibition; inhibition, % at 25 µM; hit rate 0.27% among 330,000;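 note: growth measured after seven days incubation then overnight dye step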
Rv3671c protease = Rv3671c (M. tuberculosis) protease inhibition | inhibition, % at 5.96 µM | AID 2606 | hit rate 0.048% among 320,000 | P9WHR9; in the data active = inhibition above about 38%;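 note: extracellular domain of Rv3671c used as enzyme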
Mtb FBA inh = inhibitors of M. tuberculosis fructose-bisphosphate aldolase; purified M. tuberculosis FBA, fluorescence read-out; inhibition, % at 1 µM; AID 588726; hit rate 2.3% among 360,000; P9WQA3; in the data active = inhibition above about 27%
RecA intein inh = blocks M. tuberculosis RecA intein splicing; AID 2221; P9WHJ3; cell-free RecA intein splicing, fluorescence; inhibition, % (concentration not given with the values); hit rate 0.75% among 290,000; in the data active = inhibition above about 30%; inconclusive = no clear call, values can overlap the other calls
UGM FP inh = blocks M. tuberculosis UGM enzyme; P9WIQ1; purified UGM, fluorescence polarization probe displacement; inhibition, % at 10 µM; hit rate 0.06% among 320,000; AID 504406; in the data active = inhibition above about 10%, passing the limit was not always enough; inconclusive = no clear call, values can overlap the other calls
Target sequence (P9WIQ1 whole entry, looked up): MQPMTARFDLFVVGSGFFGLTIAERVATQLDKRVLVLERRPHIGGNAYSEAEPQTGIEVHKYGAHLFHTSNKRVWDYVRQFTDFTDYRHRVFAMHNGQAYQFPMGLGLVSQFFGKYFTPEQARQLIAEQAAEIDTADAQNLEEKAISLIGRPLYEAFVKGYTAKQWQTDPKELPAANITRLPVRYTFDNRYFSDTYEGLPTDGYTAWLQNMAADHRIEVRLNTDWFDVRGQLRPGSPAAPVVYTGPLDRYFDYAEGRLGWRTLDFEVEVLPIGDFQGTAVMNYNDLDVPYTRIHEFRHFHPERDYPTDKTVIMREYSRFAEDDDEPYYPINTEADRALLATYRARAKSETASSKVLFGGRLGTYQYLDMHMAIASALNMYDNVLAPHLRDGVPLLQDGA
GFP chromophore = counter-screen: blocks GFP chromophore formation. shares compounds with RecA intein inh. hit rate 83% among 2,100. cell-free GFP chromophore formation, fluorescence. EC50, µM. AID 434968
Of the large screens only hits and unclear results are named; the others gave an inactive call (follow-up assays come after a bar, where shown). Rows were chosen to be rich in hits. Some 4% of all compounds tested hit in one or more screens of this group. Unless noted, the rule behind the calls is not given here.

O=C(N/N=C/c1cccc2nccnc12)c1ccncc1	none
CC(C)C[C@H](NC(=O)N1CC(=O)Nc2ccccc21)C(=O)N1CCC(C(=O)O)CC1	none
Cc1ccc(S(=O)(=O)/N=C2\C=C(Nc3cccc(C(=O)O)c3)C(=O)c3ccccc32)cc1	RecA intein inh 95 | GFP chromophore 0.51
COc1ccc(N=c2oc3cc(O)ccc3cc2C(=O)NCC2CCCO2)c(OC)c1 (stereo not drawn)	GDH-TPI counter 32, Mtb betalactam inconclusive, Mtb FBA inh active
COc1ccc2c(c1)-c1nc(/N=C/c3c(O)ccc4ccccc34)sc1CC2	RecA intein inh 51 (no result: Mtb betalactam, Rv3671c protease, UGM FP inh) | GFP chromophore inactive
N#C/C(=N\Nc1ccc(S(=O)(=O)N2CCc3ccccc32)cc1)C(N)=S	RecA intein inh 31 | GFP chromophore 32
CC(=O)N(c1ccccc1)C(C)c1nc(C#N)c(C#N)nc1C (stereo not drawn)	RecA intein inh 62 | GFP chromophore 38
COc1ccc(OC)c(N2C(=O)C(Cl)=C(N3CCCCC3)C2=O)c1	RecA intein inh 62.6 | GFP chromophore 16.9
COc1c2ccoc2nc2c(OC)c(O)ccc12	none
Cc1ccc(Nc2nnc(SC3CCOC3=O)s2)c(C)c1 (stereo not drawn)	none
CCCCCCCCCCOC(=O)Cn1c(COc2cccc(C)c2)[n+](C)c2ccccc21	RecA intein inh 55 | GFP chromophore 9.4
CCCCc1cc(=O)oc2c(C)c(OCC(=O)NCCN3CCOCC3)ccc12	none
CCN(CC(=O)Nc1ccccc1C(F)(F)F)C(=O)CN1C(=O)NC(C)(c2ccccc2)C1=O (stereo not drawn)	none
CCOc1ccccc1-c1nc(-c2ccncc2)no1	none
CCc1ccc(S(=O)(=O)/N=C2\C=C(Nc3ccc(C(=O)O)cc3)C(=O)c3ccccc32)cc1	RecA intein inh 91 | GFP chromophore 0.24
Cc1cccc(NC(=S)N(C)Cc2cn(C)c3ccccc23)c1	none
COc1cc(/C=C2/SC(=S)NC2=O)ccc1OS(=O)(=O)c1ccc(C)cc1	RecA intein inh 35.6 | GFP chromophore 22.9
O=c1[nH]c(=O)n(Cc2ccccc2)c2nc(-c3cccs3)n(CCO)c12	none (no result: GDH-TPI counter, Mtb FBA inh)
COC(=O)c1sc(NC(=O)/C=C/c2ccc(C)o2)nc1C	none
CN=C(C)/C(C(=O)OC)=C(/O)c1ccccc1F	none
CC1=C(C)/C(=N\OC(=O)/C=C/c2ccccc2)C=CC1=O	RecA intein inh 38 | GFP chromophore inactive
O=C1NC(=O)C(=Cc2cc3c(cc2[N+](=O)[O-])OCO3)C(=O)N1	RecA intein inh 38.8 | GFP chromophore inactive
CCCc1cc(C(=O)Cc2nc3ccccc3s2)c(O)cc1O	GDH-TPI counter 38
COc1ccc(-c2cc(C(=O)N3CCCCC3)c3ccccc3n2)cc1OC	Mtb betalactam inconclusive
CC(C)=CCC/C(C)=C/Cc1c(O)ccc(C(=O)/C=C/c2ccc(O)cc2)c1O	RecA intein inh 44.2 | GFP chromophore inactive
COc1ccc(/C=N/N=C2/NC(=O)C(c3ccccc3)S2)c(OC)c1 (stereo not drawn)	GDH-TPI counter 31
Nc1c(C(=O)Nc2ccccc2F)sc2nc(-c3cccnc3)ccc12	none
COc1ccc(-c2ccc(C(c3c(C)[nH][nH]c3=O)c3c(C)[nH][nH]c3=O)o2)c([N+](=O)[O-])c1	none (no result: Mtb betalactam, Rv3671c protease, RecA intein inh, UGM FP inh)
Cc1ccc(S(=O)(=O)Nc2c(O)ccc3ccccc23)cc1	RecA intein inh 76 | GFP chromophore 3.1
CCN(CC)C(=O)CSc1nc2c(sc(=S)n2-c2ccccc2)c(=O)n1-c1ccccc1OC	none (no result: Mtb betalactam, Rv3671c protease, UGM FP inh)
CCN(CC)S(=O)(=O)c1ccc(C(=O)Nc2nnc(NC(=S)Nc3ccccc3)s2)cc1	GDH-TPI counter 41
Cc1cc(OCC(=O)NCc2ccccn2)c2c(C)c(Cc3ccccc3)c(=O)oc2c1	none
COc1ccc2[nH]c(C(=O)Nc3ccc(C)c(F)c3)cc2c1	none
COc1ccc(/C=N/NC(=S)NCc2ccccc2)cc1OC	none
Cc1ccc(-n2nc(C)c3c2OC(N)=C(C#N)C3c2cccs2)cc1 (stereo not drawn)	RecA intein inh 65.2 | GFP chromophore 4.99
CC(=O)N1CCN(C(=O)C(Cc2c[nH]c3ccccc23)NC(=O)c2ccccc2Cl)CC1 (stereo not drawn)	none
Nc1ccc2nc(CCCCc3nc4ccccc4[nH]3)[nH]c2c1	RecA intein inh 36 (no result: Rv3671c protease) | GFP chromophore inactive
